Data reported in PubChem BioAssay.
Activity calls are given as the source filed them.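 The calls were made as follows, unless noted: active = NADPH fluorescence slope more negative than the mean of all samples by about 3 SD, 99.7% confidence; inactive = the rest.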

Experiments:
[1] = inhibitors of TNFa-induced NFkB p65 translocation, primary screen, imaging, HUVEC, MLSMR starter and 10KST1 sets (AID 438;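 active = inhibition above 20% together with a positive visual image hit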;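 also: compound added about 3h40 before a 20 min TNFalpha stimulation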;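 as to inhibition: signal is the nuclear over cytoplasmic p65 intensity ratio per well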); settings: HUVEC TNFa-induced p65 nuclear translocation; cell count: measured here: nuclei count (cytotoxicity indicator), at 2.08 µM; inhibition: at 2 µM, stronger effect = higher value, 0% TNFa-plus-vehicle, 100% no-TNFa wells
[2] = inhibitors of mutant huntingtin aggregation, primary screen, imaging, exon1htt(103Q)mCFP cells, high-content imaging (AID 483;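 active = visual image review flags a hit and inhibition of aggregation exceeds 20%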;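 also: compound exposure lasted 3 days before fixation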;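 as to nuclei count: percent of the per-plate median nuclei count of sample wells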); settings: exon1htt(103Q)mCFP cell line, aggregate imaging, at 2 µM; inhibition of aggregation: stronger effect = higher value; nuclei count: measured here: cell count, toxicity
[3] = inhibitors of E-selectin induction by TNFa, primary screen, imaging, HUVEC, immunofluorescence, MLSMR starter and 10KST1 sets (AID 487;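 active = visually confirmed hit in the image check and inhibition above 20%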;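 as to inhibition: signal is fraction of cell area covered by stained E-selectin grains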;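 as to nuclei count: 100% = median nuclei count of all wells on the same plate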); settings: HUVEC TNFalpha-induced E-selectin immunofluorescence imaging, at 2 µM; inhibition: stronger effect = higher value; nuclei count: measured here: cell number, toxicity
[4] = target: Voltage-gated potassium channel subunit beta-2 (Rattus norvegicus) (UniProt P62483); test: KvBeta enzyme negative modulators, primary screen, biochemical, NADPH fluorescence (AID 622;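 active = fluorescence slope higher than the sample average by over 3 SD, cut at about -0.22 in these data, passing the limit was not always enough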;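 also: slope of raw intensity against log time taken from 70 to 1610 s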); settings: recombinant KvBeta, 4-cyanobenzaldehyde reduction, at 10 µM, stronger effect = higher value
[5] = target: Voltage-gated potassium channel subunit beta-2 (Rattus norvegicus) (UniProt P62483); test: KvBeta positive modulators, primary screen, biochemical, NADPH fluorescence (AID 623); settings: Recombinant KvBeta, NADPH fluorescence decrease slope, 10 min; at 10 µM; stronger effect = lower value;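 also: fluorescence intensity change per second fitted from 20 to 320 s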
[6] = target: Alpha-2C adrenergic receptor (Homo sapiens) (UniProt P18825); test: modulators of alpha2C/GIRK thallium flux, primary screen, cell-based, HEK293 alpha2C/GIRK1/2 (AID 624;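 active = fluorescence slope after compound addition differing from the mean of all screened samples at 99.7% confidence, in either direction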;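 also: slope of fluorescence ratio to pre-addition baseline per second over 15 to 24 s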); settings: thallium flux BTC fluorescence, at 10 µM, actives lie on both sides
[7] = inhibitors of Sendai virus-induced IRF3 signaling, primary screen, TLR/RLR signaling modifier project, cell-based, Sendai virus stimulus, luciferase, 10K MLSCN set (AID 602276;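 active = inhibition at or above 50% at 10 µM; inactive = inhibition below 50%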;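 also: firefly luciferase from ISG56 promoter only with Renilla not read in this screen; 0% = Sendai virus plus DMSO and 100% = medium plus DMSO without virus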); settings: HEK293 RL24 IRF3 luciferase reporter, at 10 µM, stronger effect = higher value
[8] = inhibitors of poly I:C-induced TLR3 signaling, primary screen, cell-based, poly I:C stimulus, luciferase, 10K MLSCN set (AID 602277;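 active = inhibition of the reporter signal at or above 50%; inactive = inhibition below 50%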); settings: HEK293-TLR3 RL24 IRF3 luciferase reporter, at 10 µM, stronger effect = higher value

Chain of Voltage-gated potassium channel subunit beta-2 (Rattus norvegicus) (P62483 whole entry, looked up): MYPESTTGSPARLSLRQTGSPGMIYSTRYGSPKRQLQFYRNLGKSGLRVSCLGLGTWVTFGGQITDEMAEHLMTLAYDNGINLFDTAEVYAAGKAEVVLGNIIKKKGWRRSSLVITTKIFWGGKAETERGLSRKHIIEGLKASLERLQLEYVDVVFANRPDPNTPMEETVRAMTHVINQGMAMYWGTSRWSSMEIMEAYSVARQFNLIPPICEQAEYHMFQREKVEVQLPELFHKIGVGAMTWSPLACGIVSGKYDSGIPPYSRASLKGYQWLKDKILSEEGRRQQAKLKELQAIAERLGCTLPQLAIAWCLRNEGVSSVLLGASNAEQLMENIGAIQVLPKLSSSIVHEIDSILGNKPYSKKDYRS
Chain of Alpha-2C adrenergic receptor (Homo sapiens) (P18825 whole entry, looked up): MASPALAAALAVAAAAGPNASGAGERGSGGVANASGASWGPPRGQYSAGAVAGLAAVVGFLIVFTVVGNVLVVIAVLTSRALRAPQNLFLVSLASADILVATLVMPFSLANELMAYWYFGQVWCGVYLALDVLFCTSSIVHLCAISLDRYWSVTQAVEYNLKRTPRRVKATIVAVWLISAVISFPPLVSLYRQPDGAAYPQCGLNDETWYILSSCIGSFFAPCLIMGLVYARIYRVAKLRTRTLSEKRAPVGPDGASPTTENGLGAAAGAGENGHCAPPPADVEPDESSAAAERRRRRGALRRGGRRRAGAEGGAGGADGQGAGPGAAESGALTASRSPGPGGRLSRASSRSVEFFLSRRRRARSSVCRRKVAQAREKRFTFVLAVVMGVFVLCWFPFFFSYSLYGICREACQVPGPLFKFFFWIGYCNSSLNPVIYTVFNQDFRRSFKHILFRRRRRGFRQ

SMILES | cell count [1] | inhibition [1] | inhibition of aggregation [2] | nuclei count [2] | inhibition [3] | nuclei count [3] | fluorescence slope [4] | NADPH fluorescence slope [5] | slope [6] | inhibition [7] | inhibition [8]
CCC(C)(C)n1nnnc1C(c1ccc(OC)c(OC)c1)N1CCN(c2ccc(F)cc2)CC1 (configuration not stated) | 406 | 4% (inactive) | -1% (inactive) | 96.8% | 10.4% (inactive) | 106% | -0.442 (inactive) | -2.6e-05 (inactive) | 0.00413 (inactive) | 14% (inactive) | 43.5% (inactive)
Cc1oc(C(=O)O)cc1CSCc1cc(C(=O)O)c(C)o1 | 403 | -9.3% (inactive) | -21.1% (inactive) | 102% | -15.5% (inactive) | 118% | -0.508 (inactive) | 3.2e-05 (inactive) | 0.00721 (inactive) | -20.7% (inactive) | -5.67% (inactive)
CCOC(=O)C1=C(NC#N)OC(C)=C(C)C1c1ccc(O)cc1 (configuration not stated) | 276 | 1% (inactive) | -12.7% (inactive) | 117% | 15.8% (inactive) | 100% | -0.487 (inactive) | -1.5e-05 (inactive) | 0.00651 (inactive) | 20.5% (inactive) | 18.3% (inactive)
Cc1cccc(-n2ncc3c(NCCCO)ncnc32)c1 | 840 | 2.3% (inactive) | -32% (inactive) | 101% | -2.8% (inactive) | 107% | -0.582 (inactive) | -1.5e-05 (inactive) | 0.00564 (inactive) | -58.8% (inactive) | -193% (inactive)
O=C(c1ccco1)N1CCN(/C(=N/S(=O)(=O)c2cccs2)c2ccccc2Cl)CC1 | 852 | -5.6% (inactive) | 2.4% (inactive) | 103% | 33.2% (inactive) | 95.1% | -0.491 (inactive) | -5.1e-05 (inactive) | 0.00477 (inactive) | -2.11% (inactive) | 12.2% (inactive)
CCN(CC)c1ccc(/C=N/n2nnnc2N)c(O)c1 | 428 | -1.1% (inactive) | -13.8% (inactive) | 101% | -29.5% (inactive) | 130% | -0.413 (inactive) | 6.9e-05 (inactive) | 0.00627 (inactive) | 4.84% (inactive) | 1.57% (inactive)
COc1ccc(Br)cc1CNC(=O)C1CCCN(S(C)(=O)=O)C1 (configuration not stated) | 949 | -7.5% (inactive) | -7.3% (inactive) | 114% | -129% (inactive) | 113% | -0.362 (inactive) | -5.7e-05 (inactive) | 0.00566 (inactive) | 5.73% (inactive) | 33.6% (inactive)
COC(=O)C1CCN(C(=O)c2sc3nc(-c4ccc(F)cc4)cn3c2C)CC1 | 654 | -6.1% (inactive) | -14.7% (inactive) | 105% | -65.8% (inactive) | 120% | -0.487 (inactive) | -4.6e-05 (inactive) | 0.00421 (inactive) | 10.2% (inactive) | 3.27% (inactive)
CC1CC(C)CN(c2ncnc3c2cnn3-c2ccc(Cl)cc2)C1 (configuration not stated) | 584 | 3.4% (inactive) | 12.1% (inactive) | 79.5% | -52.4% (inactive) | 112% | -0.504 (inactive) | -2e-05 (inactive) | 0.00874 (inactive) | 37.3% (inactive) | 11.5% (inactive)
O=C(NCc1ccco1)c1csc(Nc2ccccc2Cl)n1 | 484 | -6.2% (inactive) | -0.3% (inactive) | 118% | -144% (inactive) | 233% | -0.503 (inactive) | -3.4e-05 (inactive) | 0.0062 (inactive) | -50.5% (inactive) | -12.9% (inactive)
COc1cc(-n2nc(C)c3c2OC(N)=C(C#N)C3c2ccccc2)c(Cl)c(Br)c1O (configuration not stated) | 490 | -1.6% (inactive) | 2.1% (inactive) | 71.4% | -8.7% (inactive) | 108% | -0.397 (inactive) | -3.5e-05 (inactive) | 0.00309 (inactive) | 18.2% (inactive) | 14.7% (inactive)
CCOC(=O)c1sc2cccc(F)c2c1N | 546 | -17.8% (inactive) | 24.4% (inactive) | 102% | 4.5% (inactive) | 110% | -0.319 (inactive) | -7.4e-05 (inactive) | 0.00522 (inactive) | -3.55% (inactive) | -14.4% (inactive)
N#CC1=C(N)OC(c2ccccc2)=C(C#N)C1c1ccc2c(c1)OCO2 (configuration not stated) | 609 | -19.6% (inactive) | 6% (inactive) | 112% | 29.2% (inactive) | 96.1% | -0.482 (inactive) | -9.1e-05 (inactive) | 0.00651 (inactive) | -16.2% (inactive) | 10.8% (inactive)
CC(=O)c1cn(CC(=O)NCc2ccc3c(c2)OCO3)c2ccccc12 | 326 | -2.1% (inactive) | -11.9% (inactive) | 108% | -24.5% (inactive) | 107% | -0.534 (inactive) | -9.1e-05 (inactive) | 0.00566 (inactive) | 11.9% (inactive) | 9.83% (inactive)
CCS(=O)(=O)c1nc2ccccc2n1Cc1ccccc1Cl | 689 | -1.1% (inactive) | -10.2% (inactive) | 115% | -31.4% (inactive) | 109% | -0.542 (inactive) | -5.8e-06 (inactive) | 0.0072 (inactive) | -0.827% (inactive) | 18.9% (inactive)
Cc1cc(C)c2[nH]c(=O)c(C(c3nnnn3Cc3ccc4c(c3)OCO4)N3CCC(C)CC3)cc2c1 (configuration not stated) | 716 | -1.6% (inactive) | 2.1% (inactive) | 98.1% | 70% (inactive) | 73.2% | -0.428 (inactive) | 6.4e-06 (inactive) | 0.0051 (inactive) | -4.82% (inactive) | 18.2% (inactive)
Cc1onc(-c2ccccc2Cl)c1C(=O)NCc1cccnc1 | 700 | 1% (inactive) | 8.2% (inactive) | 97.9% | 8.5% (inactive) | 92.3% | -0.523 (inactive) | 1.3e-05 (inactive) | 0.00593 (inactive) | 17.8% (inactive) | 19.3% (inactive)
CCCS(=O)(=O)NCCc1cc2cc(C)c(C)cc2[nH]c1=O | 321 | -18.8% (inactive) | 4.2% (inactive) | 84.9% | -16.4% (inactive) | 106% | -0.587 (inactive) | -7.5e-05 (inactive) | 0.0056 (inactive) | 4.21% (inactive) | -4.55% (inactive)
O=C(COC(=O)CCC(=O)c1cccs1)NCc1ccco1 | 469 | -20.9% (inactive) | 1.1% (inactive) | 101% | -16.1% (inactive) | 86.1% | -0.332 (inactive) | -5.5e-05 (inactive) | 0.00705 (inactive) | 18% (inactive) | 25.1% (inactive)
Cc1ccc(-n2ncc3c(=O)n(CC(=O)N4CCCc5ccccc54)cnc32)cc1C | 227 | -2.8% (inactive) | 10.4% (inactive) | 93.3% | 9.3% (inactive) | 87.8% | -0.346 (inactive) | -6.2e-05 (inactive) | 0.00504 (inactive) | -13.9% (inactive) | -13.7% (inactive)
COc1ccc(-c2ccc(=O)n(Cc3cc(=O)n4ccccc4n3)n2)cc1 | 789 | -6.4% (inactive) | -19.1% (inactive) | 99.5% | -101% (inactive) | 140% | -0.108 (inactive) | -3.8e-05 (inactive) | 0.00509 (inactive) | 7.67% (inactive) | 12.2% (inactive)
COCCN(CCOC)c1ncnc2c1cnn2-c1ccccc1 | 636 | -8.5% (inactive) | -21.1% (inactive) | 113% | -14.8% (inactive) | 107% | -0.531 (inactive) | -2.1e-05 (inactive) | 0.00603 (inactive) | -24.8% (inactive) | -50.6% (inactive)
CN1CCN(C(c2cccc(C(F)(F)F)c2)c2nnnn2C(C)(C)C)CC1 (configuration not stated) | 337 | -6% (inactive) | 32.7% (inactive) | 73.7% | -68.4% (inactive) | 94.8% | -0.591 (inactive) | -2.7e-05 (inactive) | 0.00442 (inactive) | 19.1% (inactive) | 22.7% (inactive)
O=C(Nc1nnc(N2CCCCCC2)s1)c1cc(-c2ccc(Br)cc2)on1 | 890 | 1.2% (inactive) | 5.2% (inactive) | 85.6% | -76.6% (inactive) | 120% | -0.612 (inactive) | -2.8e-06 (inactive) | 0.00651 (inactive) | 5.43% (inactive) | 23.2% (inactive)
Cc1oc(-c2ccccc2Cl)nc1CSCC(=O)N1CCCC1 | 319 | 9.3% (inactive) | 19.4% (inactive) | 91.6% | 62.6% (active) | 102% | -0.572 (inactive) | 5.9e-06 (inactive) | 0.00514 (inactive) | -10.3% (inactive) | 8.17% (inactive)
O=c1[nH]c(=O)n(C2CCCCCC2)c(O)c1C=NCc1ccc(F)cc1 | 666 | 5% (inactive) | 0.1% (inactive) | 109% | 3% (inactive) | 110% | -0.321 (inactive) | 3.1e-05 (inactive) | 0.00576 (inactive) | 14.6% (inactive) | 26.9% (inactive)
CCCCn1c2c(c3ccccc31)CCc1nonc1-2 | 664 | -4% (inactive) | 8.5% (inactive) | 75.1% | -16.7% (inactive) | 100% | -0.601 (inactive) | 4.9e-06 (inactive) | 0.00755 (inactive) | -16.3% (inactive) | 13.4% (inactive)
